Only some compounds are listed: those with a hit (about 3.1% of all), similar ones and a draw of the others.
p53null 39C kill: qHTS Screen for Compounds that Selectively Target Cancer Cells with p53 Mutations: Cytotoxicity of p53 Null Cells at the Nonpermissive Temperature | AID 904, 2007 | H1299 p53-null (neo) cells, 39C, ATPlite viability, 24 h | Potency, µM (titrated, usually from 46.1 µM), most hits filed as cytotoxic | hit rate 0.97% among 55,000; further: nearly all actives have a fitted effect of over 50% in size
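Cells seeded at 600/well, 37C overnight. Compound added (up to 46 uM), plates shifted to 39C for 24 hr. ATPlite added, luminescence read after 20 min at room temperature.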
PMP22 txn prim: Cell-based coincidence reporter assay to measure PMP22 gene transcription in S16 Pmp22-F2sN cells - Primary screen | S16 Pmp22-F2sN Schwann cells, FLuc/NLuc coincidence luminescence, 24 h | Potency, µM (series often up to 57.5 µM), most hits filed as inhibitors | hit rate 2% among 43,000 | AID 1508649, 2021; active means clear falling dose curves in both reporters; inconclusive means both reporters move, but less clearly or upward; inactive means either reporter flat; the % is the NLuc reporter signal
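S16 Schwann cells carrying FLuc/NLuc coincidence reporter in the Pmp22 3' UTR treated with compound 24 h at 37C; FLuc then NLuc luminescence read sequentially by dual-luciferase reagents.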
S16 viability: Cell viability qHTS assay in S16 Pmp22-F2sN cells | S16 Pmp22-F2sN Schwann cells viability, CellTiter-Glo, 24 h | Potency, µM (highest dose often 57.5 µM), usual class: cytotoxic | hit rate 0.48% among 43,000; further: nearly all actives have a fitted effect of over 65% in size
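Viability was measured by CellTiter-Glo luminescence (15 min, room temperature). This followed 24 h at 37 °C of compound exposure (23 nL pin transfer) in S16 Pmp22-F2sN Schwann cells, 500-1,000 per well.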
SKOV3 invasion: Primary qHTS assay for Inhibitors of ovarian cancer metastasis using an organotypic tumor microenvironment (TME) model; SKOV3ip1-GFP adhesion/invasion on 3D omental model, fluorescence; Potency, µM (top dose mostly 45.8 µM), actives largely listed as inhibitors; hit rate 0.1% among 46,000; further: nearly all actives have a fitted effect of over 65% in size
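Primary human omental fibroblast/mesothelial 3D culture pre-formed 48 h. SKOV3ip1-GFP cells added with compounds (0.36-46 umol/L), incubated 2 h RT/16 h 37 C, fixed; GFP cells quantified at 488/509 nm.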
p53null 32C tox: qHTS Screen for Compounds that Selectively Target Cancer Cells with p53 Mutations: Cytotoxicity of p53 Null Cells at the Permissive Temperature | H1299-neo p53 null cells, ATP luminescence, 24 h, 32C | Potency, µM (highest dose often 46.1 µM), most hits filed as cytotoxic | hit rate 0.62% among 55,000; further: nearly all actives have a fitted effect of over 55% in size
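Luminescent ATP readout gave cell viability of p53-null H1299-neo cells after a 24 h compound exposure at the permissive 32C. Titrations ran up to 46 uM, and AC50s were fitted with the standard Hill equation.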
pS6 MEF inh: Acumen qHTS Assay for Inhibitors of the mTORC1 Signaling Pathway in MEF (Tsc2-/-, p53-/-) Cells: Sytravon | Tsc2-/- p53-/- MEF, phospho-rpS6 immunofluorescence/PI, 24 h | Potency, µM (top dose mostly 38.3 µM), usual class: inhibitors | hit rate 0.78% among 44,000 | AID 493208, 2011; further: nearly all actives have a fitted effect of over 50% in size
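Cell-based qHTS: Tsc2-/- p53-/- MEF, 24 h cpd, 37 °C; fix/perm, anti-phospho-S6 Alexa-488 + PI; Acumen 488 nm scan; pS6/PI ratio, % positive cells; rapamycin 7.5 nM = inhibition ref; PI count = viability.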
Hits are given with their value; 0 = inactive; ? = inconclusive; - = not tested or not shown. Unless noted, the call rests on the fitted dose curve; in most records, active means well fitted curve in the direction sought with a large enough effect; inconclusive means small, poorly fitted or top-dose-only effect, or another doubt; inactive means no such curve, though single readings can be large; an effect the other way counts as inactive or inconclusive.

SMILES | p53null 39C kill | PMP22 txn prim | S16 viability | SKOV3 invasion | p53null 32C tox | pS6 MEF inh
CCOC(=O)N1c2ccc(C(F)(F)F)cc2[C@@H](N(Cc2cc(C(F)(F)F)cc(C(F)(F)F)c2)C(=O)OC)C[C@H]1CC | - | - | - | 0 | - | -
Nc1ncn([C@@H]2O[C@H](CO)[C@@H](O)[C@@H]2O)c(=O)n1 | - | - | - | 0 | - | -
Nc1c(C(=O)Nc2ccc(C(=O)O)cc2)sc2nc3c(cc12)CCCC3 | ? | 0 | 0 | 0 | ? | 0
CCOc1ccc(CNC(=O)c2ccc(NC(=O)N3CCCCc4ccccc43)cc2)cc1 | 0 | 0 | ? | 0 | 0 | 0
CCOC(=O)c1c(NC(=O)c2ccc(S(=O)(=O)N(CCOC)CCOC)cc2)sc2c1CC(C)(C)NC2(C)C | 0 | 0 | ? | ? | 0 | 12µM
Cc1cccc(NC(=O)CCCn2c(C)c3cnn(-c4ccccc4)c(=O)c3c2C)c1C | 0 | 0 | 0 | 0 | 0 | 0
Nc1ccc(C(=O)Nc2cccc(-c3nc(N4CCOCC4)c4oc5ncccc5c4n3)c2)cn1 | - | - | - | 0 | - | -
Cc1ccccc1CS(=O)(=O)c1ncc(Cl)c(C(=O)Nc2nnc(C(C)C)s2)n1 | ? | 7µM | ? | ? | 0 | 9.3µM
O=C(Nc1nc2c(F)cccc2s1)c1ccc2c(c1)OCCO2 | ? | ? | 0 | 0 | 4µM | 0
CC1CCN(c2ccc(-c3cccc(NS(=O)(=O)c4ccc(Cl)s4)c3)nn2)CC1 | 10µM | - | - | 0 | 6.3µM | 0
COc1ccc(NC(=O)CCc2c(C)nn(-c3ccc(N4CCCCC4)nn3)c2C)cc1Cl | ? | - | - | 0 | 10µM | 0
CCOC(=O)Cn1c(=O)c2c(nc(N3CCOCC3)n2Cc2ccccc2)n(C)c1=O | 0 | 0 | 0 | 0 | 0 | 9.27µM
CCN(Cc1ccccc1)C(=O)c1c(C)oc2ncn(C)c(=O)c12 | 0 | 0 | 0 | 0 | 0 | 0
Clc1ccc2ncc(-c3cccc(NC4CNC4)n3)n2c1 | - | - | - | 0 | - | -
O=c1c2cc3c(cc2nc2sc(Nc4ccccc4)nn12)OCO3 | 6.3µM | 0 | 0 | 0 | 10µM | 0
CCN1CCC(n2cc(CNc3cc(Cl)c4ncc(C#N)c(Nc5ccc(F)c(Cl)c5)c4c3)nn2)CC1 | - | - | - | 0 | - | -
COc1ccc(C(=O)Nc2cccc(-c3cn4ccsc4n3)c2)cc1OC | 12.6µM | ? | 0 | 0 | ? | ?
Cc1ccc(NC2=C/C(=N\S(=O)(=O)c3cccs3)c3ccccc3C2=O)c(C)c1 | 3.5µM | - | - | - | 3.5µM | -
Cn1nnnc1SCCNCc1ccc(OCc2ccccc2Cl)cc1 | 0 | 0 | 0 | 0 | ? | 0
Cc1cccc(NCc2ccccc2OCc2ccccc2F)c1 | - | - | - | - | 0 | -
Cc1ccc(NC(=O)c2nnn(Cc3cccc(C(F)(F)F)c3)c2N)c(C)c1 | 0 | 5.97µM | ? | 0 | 0 | ?
Cc1cnc(NC(=O)CSc2ncn(-c3ccccc3)n2)s1 | 0 | - | - | - | 0 | -
O=C(Cn1c(=O)n(-c2ccc(F)cc2)c(=O)c2sc3ccccc3c21)NC1CCCCC1 | 0 | ? | 0 | 0 | 0 | 0
CC(C)(C)c1cc(C(C)(C)C)c(NC(=O)c2c[nH]c3ccccc3c2=O)cc1O | - | - | - | 0 | - | -
Cc1cc(=O)[nH]c2nnc(SCC(=O)Nc3cc(C(F)(F)F)ccc3Cl)n12 | ? | ? | 0 | 0 | 0 | 0
SMILES | p53null 39C kill | PMP22 txn prim | S16 viability | SKOV3 invasion | p53null 32C tox | pS6 MEF inh
C[C@H]1O[C@H](O[C@H]2[C@H](O)[C@@H](O)[C@@H](O[C@H]3[C@H](O)[C@@H](O)C(O)O[C@H]3CO)O[C@H]2CO)[C@H](O)[C@@H](O)[C@H]1N[C@H]1C=C(CO)[C@@H](O)[C@H](O)[C@@H]1O (stereo not given in full) | - | - | - | 0 | - | -
Cc1ccc(-n2c(=O)c3ccc(C(=O)NCc4ccco4)cc3n(Cc3ccc(Cl)cc3)c2=O)cc1 | ? | ? | ? | 0 | 0 | 11.7µM
CCOC(=O)/C(C#N)=C/c1ccc(-c2ccc(Br)cc2)o1 | 0 | - | - | 0 | 0 | 0
CC1=Nc2cc(C(=O)NC3CCCC3)ccc2Sc2ccc(Cl)cc21 | 0 | 5.3µM | ? | 0 | 0 | 0
CCc1ccccc1NC(=O)Cn1c(=O)n(Cc2ccco2)c(=O)c2sc3ccccc3c21 | 0 | ? | 0 | 0 | 0 | 0
CN[C@H]1[C@@H](O)[C@@H]2O[C@@H]3O[C@H](C)CC(=O)[C@]3(O)O[C@@H]2[C@@H](NC)[C@H]1O | - | - | - | 0 | - | -
Cc1ccc(OCCSc2nc(-c3ccccc3C)nc3cc(=O)[nH]n23)cc1Cl | 25µM | ? | ? | 0 | 0 | 0
O=C(O)c1cc(-c2ccc(C(F)(F)F)cc2)nc2n[nH]c(-c3ccccc3)c12 | 16µM | 0 | 0 | 0 | ? | 0
CC(=O)c1ccc(S(=O)(=O)Nc2cccc(-c3ccc(N4CCCCC4)nn3)c2)cc1 | 7.94µM | - | - | 0 | 10µM | 0
N#CC(=C(N)Sc1ccc(N)cc1)c1ccccc1C(F)(F)F | - | - | - | 0 | - | -
COc1ccc(CNC(=O)CN2N=C(c3ccccc3)CCC2=O)c(OC)c1 | 0 | 0 | 0 | 0 | 0 | 0
COc1ccc(-c2ccc(CCC(=O)O)n2-c2ccccc2O)cc1 | 0 | 0 | 0 | 0 | 0 | 13µM
CCCCCN(CCC12CC3CC(CC(C3)C1)C2)C(=O)NCCCc1ccncc1 | - | - | - | 0 | - | -
CCOc1ccc(NC(=O)c2sc3nc4c(cc3c2N)CCCCCC4)cc1 | 0 | ? | 0 | 0 | 0 | 21µM
OC[C@H]1O[C@@H](n2cnc3c2NC=NC[C@@H]3O)C[C@H]1O | - | - | - | 0 | - | -
Cc1nc2c(C(=O)NCCc3ccccc3)c[nH]n2c(=O)c1Cc1ccccc1F | ? | 0 | 0 | 0 | 16µM | 0
CCCCNC(=O)c1nn(-c2ccc(C)cc2)c(=O)c2c1c1ccccc1n2C | 0 | 0 | 16µM | 0 | 0 | 0
CC(C)(C)OC(=O)N[C@H]1CCCCCC=C[C@@H]2C[C@@]2(C(=O)NS(=O)(=O)C2CC2)NC(=O)[C@@H]2C[C@@H](OC(=O)N3Cc4cccc(F)c4C3)CN2C1=O | - | - | - | 0 | - | -
COC(=O)C=CC(=O)OC | - | - | - | 0 | - | -
C[C@]12CC[C@@H]3c4ccc(O)cc4C[C@@H](CCCCCCCCCS(=O)CCCC(F)(F)C(F)(F)F)[C@H]3[C@H]1CC[C@H]2O (stereo not given in full) | - | - | - | 0 | - | -
Cc1ccc(-c2nc3ccccc3[nH]2)cc1NC(=O)COc1ccc(Cl)cc1Cl | 0 | 0 | ? | 0 | 0 | 0
COc1ccc2c(c1)CC[C@@H](CN(C)CC(=O)O)[C@H]2c1ccccc1 | - | - | - | 0 | - | -
CCc1ccc(OCC(=O)N(Cc2ccc(C)cc2)Cc2ccco2)cc1 | 0 | ? | 0 | 0 | 0 | 4.14µM
COc1cc(NC(=O)CCS(=O)(=O)c2nc(-c3cccs3)cc(C(F)(F)F)n2)cc(OC)c1OC | 0 | ? | ? | ? | 0 | ?

Screens deposited in PubChem by National Center for Advancing Translational Sciences (NCATS).
